In all, about 360,000 compounds went through this assay and about 3,000 (0.83%) were called active. The sample holds actives, similar compounds and a random draw of the others, so the mix is not that of the screen. Cut-off read from the data, not from the text of the source: active = inhibition above about 38%; inactive = the rest.
Biological target: G-protein coupled receptor 183 (Homo sapiens) (UniProt P32249)
Assay: EBI2 receptor antagonists, beta-arrestin recruitment, primary screen, cell-based, luminescence, 7a,25-OHC stimulation, uHTS (AID 651636);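 note: enzyme fragment complementation signal reports receptor beta-arrestin coupling in cells; 0% = agonist plus DMSO wells and 100% = wells without agonist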
Conditions: 7a,25-OHC stimulated, at 5 µM, active compounds read high

G-protein coupled receptor 183 (Homo sapiens), sequence (P32249 whole entry, looked up, the tested form may be a part): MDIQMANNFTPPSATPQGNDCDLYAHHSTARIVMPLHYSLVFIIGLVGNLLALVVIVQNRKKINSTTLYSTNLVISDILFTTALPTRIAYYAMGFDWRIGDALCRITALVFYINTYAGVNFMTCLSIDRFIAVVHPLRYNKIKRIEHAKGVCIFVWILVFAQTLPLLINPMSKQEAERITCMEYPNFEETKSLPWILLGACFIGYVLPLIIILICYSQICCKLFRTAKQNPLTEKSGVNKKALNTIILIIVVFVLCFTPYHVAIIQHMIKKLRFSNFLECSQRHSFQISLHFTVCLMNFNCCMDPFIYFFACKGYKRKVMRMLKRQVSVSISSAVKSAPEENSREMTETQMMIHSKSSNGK

Row | SMILES | inhibition
1 | COc1ccccc1N1CCN(C(=O)c2ccc(NC3=NC4CS(=O)(=O)CC4S3)cc2)CC1 (configuration not stated) | -5.44% (inactive)
2 | Cc1ccc(-n2c(CNc3ccc(F)cc3)nnc2SCC(=O)N2CCOCC2)cc1 | 7.68% (inactive)
3 | [O-][n+]1onc2c1CCc1[nH]c(-c3ccccc3)nc1-2 | 3.97% (inactive)
4 | COc1ccccc1N1CCN(C(=O)c2cc(=O)c3cc(C)cc(C)c3o2)CC1 | 72.9% (active)
5 | CCOC(=O)[C@]12CCCC=C1N(CCC1=CCCCC1)C(=O)[C@H](CC(=O)N1CCCCC1)C2 | 8.47% (inactive)
6 | CCOc1ccc(CCN2C(=S)N([C@@H](CC(C)C)CN3CCC[C@@H]3CN3C(=S)NC[C@@H]3Cc3ccc(O)cc3)C[C@@H]2Cc2ccc(O)cc2)cc1 | 51.8% (active)
7 | COc1ccc(OCC(=O)N2CCN(C(=O)COc3ccccc3)CC2)cc1 | 50.8% (active)
8 | CN(C)C(=S)N=c1ssc(=S)n1Cc1ccco1 | -5.43% (inactive)
9 | COc1ccccc1-c1cc2nc(NCc3cccc(Cl)c3)ccn2n1 | 4.55% (inactive)
10 | COc1ccc(/C=C/C(=O)c2cc(Br)ccc(=O)c2O)cc1 | -0.626% (inactive)
11 | C/C(=N\NC(=O)C1(C)CC1(Br)Br)c1ccc(C)cc1C (configuration not stated) | 4.16% (inactive)
12 | CCOC(=O)C1CCN(C(=O)Nc2ccc(C)c(Cl)c2)CC1 | 8.32% (inactive)
13 | O=C(Nc1ncc2c(n1)-c1ccccc1OC2)c1ccc(Cl)cc1 | 9.5% (inactive)
14 | O=C(CCCOc1ccccc1)NNC(=O)c1ccc(Cl)cc1 | 17.9% (inactive)
15 | C=CCOc1c(CNn2cn[nH]c2=S)cccc1OC | -9.2% (inactive)
16 | O=C(COc1ccc(Cl)cc1[N+](=O)[O-])N1CCCCC1 | 5.52% (inactive)
17 | Cc1cccc(-c2nc(CS(=O)CC(=O)NC(C)CCc3ccccc3)c(C)o2)c1 (configuration not stated) | 0.721% (inactive)
18 | CC1CCN(S(=O)(=O)c2ccc(NC(=O)C3CC(=O)N(c4ccccc4)C3)cc2)CC1 (configuration not stated) | 38% (inactive)
19 | Nc1nc(SCC(=O)NN(c2ccccc2)c2ccccc2)n[nH]1 | -1.98% (inactive)
20 | Cn1c(=O)cc(SCC(=O)N2CCN(C(=O)c3ccco3)CC2)c2ccccc21 | -7.92% (inactive)
21 | CC1CN(C2CCN(C(=O)COc3ccccc3)CC2)CC(C)O1 (configuration not stated) | -0.0245% (inactive)
22 | Oc1ccc2ccccc2c1N=Nc1nccs1 | 58.9% (active)

Row | SMILES | inhibition
23 | Cc1cc(C)c2c(=O)n3c(nc2c1)C(CC(C)C)NC(=O)c1cc2ccccc2cc1-3 (configuration not stated) | 77.3% (active)
24 | CC1(Cc2ccccc2C#N)C(=O)Nc2ccc(-c3ccc4[nH]ccc4c3)cc21 (configuration not stated) | 47.3% (active)
25 | N#CCCCn1c(O)c(N=NC(=O)C(O)c2ccccc2)c2ccccc21 (configuration not stated) | 10.8% (inactive)
26 | CCCc1nc2ccccc2c(C(=O)OCc2nnc(-c3cc(OC)c(OC)c(OC)c3)o2)c1CC | 51.2% (active)
27 | O=C(NNC(=S)Nc1ccc(F)cc1)[C@H]1C[C@@H]1c1ccccc1 | -13.1% (inactive)
28 | COc1ccccc1CC1(C)C(=O)Nc2ccc(OC(F)(F)F)cc21 (configuration not stated) | 3.59% (inactive)
29 | CCNC(=O)NC(=O)C(C)OC(=O)c1cc(S(=O)(=O)N2CCCCCC2)ccc1OC (configuration not stated) | -0.223% (inactive)
30 | COc1ccc(/C=C/C(=O)c2ccc(OC)cc2O)cc1 | 73.8% (active)
31 | CO[C@@H]1CN(C)C(=O)c2cc(NC(=O)C3CC3)ccc2OC[C@H](C)N(C(=O)CN2CCOCC2)C[C@@H]1C | -1.87% (inactive)
32 | CC1(C)OC(=O)C2=C(C[C@@H](C3CCCC3)O[C@@H]2c2ccc(Cl)cc2)O1 | -3.37% (inactive)
33 | COc1cc(C(C)=O)ccc1OC(=O)CN1C(=O)c2ccccc2C1=O | -7.55% (inactive)
34 | CN(Cc1ccc(F)cc1)C(=O)COc1ccc2ccccc2c1 | 93.1% (active)
35 | CC(=O)Nc1ccc(CNc2nc(NCCN(C)C)nc3cc(-c4ccccc4)sc23)cc1 | 0.94% (inactive)
36 | O=C1/C(=C\c2ccc(O)cc2)CCC1CNc1ccc(Cl)cc1 (configuration not stated) | 20.4% (inactive)
37 | CC1(c2nnc(Cc3ccccc3)o2)CC(c2ccccc2F)=NO1 (configuration not stated) | -4.25% (inactive)
38 | CC(C)Cn1c(N2CCN(C(=O)/C=C/c3ccccc3)CC2)nc2ccccc21 | 59.1% (active)
39 | CSc1nnc(CNC(=O)c2ccccc2)n1-c1ccc(F)cc1 | -8.06% (inactive)
40 | C=CCOC(=O)C1=C[C@@H](c2ccccc2)C[C@@H](OCc2ccc(CO)cc2)O1 | 7.13% (inactive)
41 | COc1ccccc1C(=O)Nc1ccc(OCC(=O)N2CCCCC2)cc1 | -5.13% (inactive)
42 | CCOC(=O)[C@]12CCCC=C1N(Cc1cccc3ccccc13)C(=O)[C@H](CC(=O)NCC13CC4CC(CC(C4)C1)C3)C2 | 16.6% (inactive)
43 | COc1ccc(C(C(=O)NC2CCCCC2)N(C(=O)c2snc(C(N)=O)c2N)c2ccccc2OC)cc1 (configuration not stated) | 48.7% (active)
44 | COc1ccc(Nc2cc(Sc3ccc(OC)cc3)ncn2)cc1 | 55.7% (active)

Row | SMILES | inhibition
45 | CCOC(=O)c1cc(-c2nnc(-c3cc(OC)c(OC)c(OC)c3)o2)c(C)nc1C | -9% (inactive)
46 | COc1ccc([N+](=O)[O-])cc1NC(=O)CC1SC(=Nc2cccc(C)c2C)N(/N=C(\C)c2ccc(C)cc2)C1=O (configuration not stated) | 3.23% (inactive)
47 | CCOC(=O)C1(O)CC(C)=NN1C(=O)c1cccc(Br)c1 (configuration not stated) | -21.3% (inactive)
48 | CCc1ccc[n+](-c2nc([O-])sc2C=O)c1 | 7.04% (inactive)
49 | O=C(CSc1nnnn1C1CCCC1)Nc1ccc2c(c1)OCCO2 | 0.834% (inactive)
50 | CC(=O)CCS(=O)(=O)c1ccc(C)c(C)c1 | -7.62% (inactive)
51 | Cc1cc(C)nc(/N=C2\NC(=O)CC(C(=O)O)N2c2ccc(Cl)cc2Cl)n1 (configuration not stated) | -2.42% (inactive)
52 | COc1cccc(-c2ccc3c(c2)N(Cc2ccccc2OC)C(=O)C(C)S3)c1 (configuration not stated) | 27.4% (inactive)
53 | CCC1([N+](=O)[O-])COC(c2ccc(C(C)C)cc2)OC1 (configuration not stated) | -3.46% (inactive)
54 | CCCCC/C=C/C1=CC(=O)C[C@H](c2ccc(Cl)cc2)C1 | 4.95% (inactive)
55 | COc1ccc(OC)c(/C=C/C(=O)c2ccc3c(c2)OCO3)c1 | 8.22% (inactive)
56 | O=C(NC(CC(=O)N1CCN(c2ccccc2)CC1)c1ccccc1)c1ccccc1Cl (configuration not stated) | 11.4% (inactive)
57 | Cc1nnnn1/C(=C\c1ccccc1)C(=O)OCC(=O)N1CC2(C)CC1CC(C)(C)C2 (configuration not stated) | 31.6% (inactive)
58 | O=C(CN1CCN(c2ccc(Cl)cc2)CC1)c1ccccc1 | 2.55% (inactive)
59 | Cc1cccc(NC(=O)c2nc(S(=O)(=O)Cc3ccccc3)ncc2Cl)c1 | 66% (active)
60 | NC(=O)C1(N2CCCCC2)CCN(C2CC(=O)N(Cc3ccc(N4CCCC4=O)cc3)C2=O)CC1 (configuration not stated) | -18.3% (inactive)
61 | COCc1cc(C)n(CC(=O)NCC2CCCO2)c(=O)c1C#N (configuration not stated) | 2.55% (inactive)
62 | COCCNC(=S)c1ccc(OC)cc1 | -12.7% (inactive)
63 | CCOc1cc(-c2conc2N)cc(OCC)c1OCC | 7.1% (inactive)
64 | CC1=NNC(=O)C1Cc1c(Cl)cccc1Cl (configuration not stated) | 9.3% (inactive)
65 | Cc1[nH]c2c(C(=O)N3CCCC(CCC(=O)NCc4ccccc4F)C3)cccc2c1C (configuration not stated) | 2.8% (inactive)
66 | CCCc1cc(=O)[nH]c(SCc2ccc(C#N)cc2)n1 | -20.6% (inactive)

Row | SMILES | inhibition
67 | Cc1cccc(-n2c(O)c(C=Nc3ccccc3N)c(=O)[nH]c2=O)c1 | 95.3% (active)
68 | Cc1cccc(NC(=O)CN2CCCN(S(=O)(=O)c3ccc(Br)s3)CC2)c1 | 3.9% (inactive)
69 | CCCc1ccc(OCC(O)CN2CCN(C(=O)OCC)CC2)cc1 (configuration not stated) | 22.6% (inactive)
70 | COc1ccccc1-n1c(=S)[nH]c2c(sc(=S)n2-c2ccc(C)cc2C)c1=O | 0.762% (inactive)
71 | O=C(COc1ccc2ccccc2c1)N1CCN(C(=O)c2cccs2)CC1 | 79.7% (active)
72 | Cc1cccc(N=C2SC(C)CN2C(=O)CN2C(=O)NC3(CCCC3)C2=O)c1 (configuration not stated) | 8.85% (inactive)
73 | c1ccc(C(c2ccccc2)N2CCN(Cc3nnnn3C3CCCCC3)CC2)cc1 | 60.9% (active)
74 | CSCCC(c1nnnn1Cc1ccccc1)N1CCN(C/C=C/c2ccccc2)CC1 (configuration not stated) | 19.1% (inactive)
75 | NS(=O)(=O)c1ccccc1NC(=O)c1c(O)c2ccccc2[nH]c1=O | 2.5% (inactive)
76 | COc1ccc(N2CCN(C(=O)c3cccs3)CC2)cc1 | -0.686% (inactive)
77 | CC(=O)C[C@@H]1OC[C@H](CO)N1S(=O)(=O)c1ccc(C)cc1 | 3.35% (inactive)
78 | COC(=O)[C@H](Cc1ccccc1)NC(=O)[C@@H]1C[C@H]1[C@@H](NC(=O)OCc1ccccc1)c1ccccc1 | 16.3% (inactive)
79 | COc1ccc(Sc2ccc(NC(=O)c3cccc(Cl)c3)cc2C#N)cc1 | 19.1% (inactive)
80 | COC(=O)C[C@H]1C=C[C@@H](NS(=O)(=O)c2ccc(C)cc2)[C@@H](CO)O1 | -0.992% (inactive)
81 | Cc1ccccc1C(CC(=O)c1cccs1)C(C#N)C#N (configuration not stated) | -15.3% (inactive)
82 | Cc1c(Br)c([N+](=O)[O-])nn1CC(=O)N1CCN(Cc2ccccc2)CC1 | -9.97% (inactive)
83 | COc1ccccc1C(=O)N1C(CC(=O)Nc2ccccc2C)C(=O)NC2CCCCC21 (configuration not stated) | 3.5% (inactive)
84 | COc1ccccc1N1CCN(C(=O)C2Cc3ccccc3CN2C(=O)c2ccco2)CC1 (configuration not stated) | 7.65% (inactive)
85 | CCOC(=O)N1CCN(C(=O)COc2ccc(Cl)cc2C)CC1 | 63.5% (active)
86 | O=c1[nH]c(CN2CCN(S(=O)(=O)c3ccc4c(c3)OCCO4)CC2)nc2sc3c(c12)CCCC3 | 38.3% (active)
87 | CC(=O)c1nn(-c2cccc(Br)c2)cc1C(=O)c1cccc2ccccc12 | 12% (inactive)

From PubChem BioAssay AID651636 (Sanford-Burnham Center for Chemical Genomics, 2012)
